# Columns and labels:
# Type in all cases: functional
# Plasmodium falciparum [1] = test: GSK_TCMDC: Inhibition of Plasmodium falciparum 3D7 in whole red blood cells, using parasite LDH activity as an index of growth. Test compounds present at 2uM
# Plasmodium falciparum [2] = test: GSK_TCMDC: Inhibition of Plasmodium falciparum Dd2 in whole red blood cells, using parasite LDH activity as an index of growth. Test compounds present at 2uM
# HepG2 = test: GSK_TCMDC: Percent inhibition of human HepG2 cell line. Test compounds present at 10uM.
SMILES,Inhibition (Plasmodium falciparum [1]),Inhibition (Plasmodium falciparum [2]),Inhibition (HepG2)
CN1CC=C(c2c[nH]c3ccc(Oc4ccccc4)cc23)CC1.O=C(O)C(=O)O,98%,98%,40%
COCCNCc1ccc(-c2ccc(CN(C(=O)Nc3ccccc3)C3CCN(Cc4ccccc4)CC3)cc2)cc1.O=C(O)C(F)(F)F,98%,39%,16%
O=C(NC1CCC(CN2CCC(c3c[nH]c4ccccc34)CC2)CC1)c1cnn(-c2ccccc2)c1-c1ccccc1Cl (configuration not stated),95%,11%,66%
COC(C(=O)OCCC1CCCN1C)(c1ccccc1)c1ccccc1 (configuration not stated),98%,9%,6%
CC(C)N(C)C(=O)n1cnc(S(=O)(=O)C2CC3CCC2C3)n1.Cl (configuration not stated),97%,96%,26%
C1=C(c2c[nH]c3ccccc23)CCN(Cc2ccccc2)C1,91%,80%,22%
O=C(NC1CCC(CN2CCC(c3c[nH]c4ccccc34)CC2)CC1)c1cc(-c2ccccc2)c(C(F)(F)F)s1 (configuration not stated),100%,100%,55%
O=C(Nc1ccc(Oc2ccccc2)cc1)NC1CCC(CN2CCC(c3c[nH]c4ccccc34)CC2)CC1 (configuration not stated),100%,97%,55%
Cc1cc(N(C)C2CCN(C)CC2)nc(Nc2ccc(Br)cc2)n1,100%,92%,0%
CC(C)NC(=O)Cn1cc(C2CCN(CC3CCN(C(=O)/C=C/c4ccc(Cl)c(Cl)c4)CC3)CC2)c2ccccc21.O=C(O)C(F)(F)F,97%,55%,31%
Cc1cccc2c(C3CCN(CC4CCC(NC(=O)/C=C/c5ccc(Cl)c(Cl)c5)CC4)CC3)c[nH]c12 (configuration not stated),92%,49%,97%
Cl.O=C(CC1CCCC1)N(CC1CCN(Cc2ccc(C(F)(F)F)cc2)CC1)c1ccc(N2CCOCC2)c(F)c1,92%,97%,10%
Cn1nc(-c2ccc(S(=O)(=O)N3CCC(CN4CCC(c5c[nH]c6ccccc56)CC4)CC3)s2)cc1C(F)(F)F,93%,48%,16%
CN1CC=C(c2c[nH]c3ccc(Sc4ccccc4)cc23)CC1.O=C(O)/C=C/C(=O)O,98%,99%,36%
COc1ccc(OC)c(CNCC(O)c2cc(C(F)(F)F)cc(C(F)(F)F)c2)c1 (configuration not stated),92%,100%,7%
CC[C@H]1CN2CC[C@@H]1C[C@@H]2[C@@H](O)c1cc(-c2ccc(F)cc2)nc2ccc(OC)cc12.Cl,98%,64%,18%
CC(Cc1ccc(OCCCCOc2ccccc2)cc1)NCCc1ccccc1Cl (configuration not stated),97%,58%,100%
NC(=O)CN1CC=C(c2c[nH]c3ccc(Br)cc23)CC1,83%,0%,30%
O=C(NC1CCN(CC2(c3ccc(Cl)cc3)CCC2)CC1)c1cscn1,98%,95%,0%
CCOC(C(=O)OCC1CCCN(C)C1)(c1ccccc1)c1ccccc1 (configuration not stated),98%,3%,13%
Cc1[nH]c2ccccc2c1C1=CCN(CC2CC2C(=O)c2ccccc2)CC1 (configuration not stated),95%,88%,18%
COc1cc(CN2CCN(c3ccnc(N(C)C4CCN(C)CC4)n3)CC2)cc(Cl)c1O,94%,63%,11%
CN1C2CCC1c1cc(NC(=O)c3cc(-c4ccc(Cl)cc4)cs3)ccc12.O=C(O)C(F)(F)F (configuration not stated),90%,35%,62%
O=C(c1ccccc1)C1CC1CN1CC=C(c2c[nH]c3ccccc23)CC1 (configuration not stated),95%,73%,4%
CC(Cc1ccc(OCCCCOc2ccccc2)cc1)NCCC1CCCN1C (configuration not stated),99%,98%,100%
CC(Cc1ccc(Sc2ccccc2)cc1)NCC(O)c1cccc(C(F)(F)F)c1 (configuration not stated),99%,53%,0%
CCC1CN2CCc3cc(OC)c(OC)cc3C2CC1CC1NCCc2c1[nH]c1ccc(O)cc21 (configuration not stated),99%,100%,45%
CO[C@@H]1C[C@@H](C(=O)Nc2ccccc2)N(c2ccc(C#N)c3ccccc23)C1,98%,100%,7%
CN1CCC(COC(=O)C(O)(c2ccccc2)c2ccccc2)C1 (configuration not stated) [TRICLAZATE],98%,4%,0%
